Rows were chosen to be rich in hits. Some 5.2% of all compounds tested hit in one or more screens of this group.
Sfp inh: blocks B. subtilis Sfp PPTase activity; 310,000 tested, 3.5% active; Potency, µM, inactives show largest response in the series, negative = inhibition, hits mostly inhibitors; Q9F4F7; Biochemical Sfp PPTase activity, qHTS;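 also: the enzyme is Sfp with the accession as filed and its product quenches rhodamine fluorescence; 0% = enzyme reaction without inhibitor and -100% = no enzyme wells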
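Sfp 15 nM + cpd, 15 min RT; start w/ rhodamine-CoA 5 uM, BHQ-2-YbbR 12.5 uM (final); 50 mM Hepes pH 7.6, 10 mM MgCl2, 0.01% NP-40, 0.01% BSA; read 525/598 nm at 0 and 30 min.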
mIDH1 inhibitor: human IDH1 R132H inhibition | O75874 | IDH1-R132H enzyme, NADPH consumption, diaphorase/resazurin fluorescence | Potency, µM (highest dose often 76.6 µM), inactives show at the highest dose activity change, negative = inhibition, hits mostly inhibitors | 390,000 tested, 0.093% active | AID 602179; also: nearly all actives have a fitted effect of over 65% in size
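IDH1-R132H (0.5 ug/mL) preincubated 30 min with compound, then NADPH (0.016 mM) and alpha-KG (2 mM) added; 80 min at RT, pH 7.5. Remaining NADPH coupled via diaphorase/resazurin to fluorescence (540/590 nm); concentration-response curves normalized to no-enzyme control.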
rTrxR1 inhibitor: blocks rat thioredoxin reductase 1. O89049. recombinant rTrxR1, NADPH fluorescence consumption, selenite substrate. Potency, µM (titrated, usually from 114 µM), for inactives: at the top dose activity change, negative = inhibition, actives largely listed as inhibitors. 390,000 tested, 1% active. AID 588453; also: nearly all actives have a fitted effect of over 65% in size
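Rat TrxR1 (90 nM in the dispensed reagent) was pre-reduced with 400 uM NADPH for 5 min at room temperature, then incubated with compound for 15 min. After 400 uM selenite was added, NADPH fluorescence (Ex 340/Em 450 nm) was followed for 8 min.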
TrxR1 substrate: rat thioredoxin reductase 1 substrate activity | purified TrxR1 substrate turnover, NADPH consumption readout | Potency, µM (series often up to 114 µM), for the others: top-dose activity change, negative = substrate turnover | 390,000 tested, 0.01% active; also: nearly all actives have a fitted effect of over 50% in size
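Rat TrxR1, dispensed at 90 nM, was prereduced with 400 uM NADPH (final) for 5 min at ~22 deg C, then incubated with compound 15 min before 400 uM selenite. A first-read NADPH fluorescence drop versus no-compound background flagged substrates.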
VDR inh: blocks the human vitamin D receptor. VDR-SRC2-3 peptide fluorescence polarization, 2 h. AID 504847. 400,000 tested, 0.93% active. P11473. Potency, µM, without a hit: max response, negative = inhibition, actives largely listed as inhibitors
Target sequence (P11473 whole entry, looked up): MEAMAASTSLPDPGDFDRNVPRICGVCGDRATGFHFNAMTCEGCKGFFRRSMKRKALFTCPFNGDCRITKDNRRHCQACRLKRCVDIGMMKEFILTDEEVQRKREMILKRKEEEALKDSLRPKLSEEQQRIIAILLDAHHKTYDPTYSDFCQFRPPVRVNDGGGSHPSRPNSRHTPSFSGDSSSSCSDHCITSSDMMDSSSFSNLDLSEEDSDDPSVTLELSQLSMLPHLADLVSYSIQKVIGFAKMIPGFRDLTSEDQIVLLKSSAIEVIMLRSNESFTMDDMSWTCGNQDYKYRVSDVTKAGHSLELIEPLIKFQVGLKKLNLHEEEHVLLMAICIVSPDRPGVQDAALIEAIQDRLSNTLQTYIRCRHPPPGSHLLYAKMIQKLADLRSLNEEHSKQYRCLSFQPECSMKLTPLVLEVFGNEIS
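Compounds are added to VDR with labelled SRC2-3 coactivator peptide and held 2 h at room temperature. Inhibition of the VDR–peptide interaction is then read as a change in fluorescence polarization.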
PLK1 PBD block: inhibitors of human PLK1 polo-box domain binding. Plk1 PBD binding of FITC phosphopeptide, fluorescence polarization. Potency, µM, for the others: max response, negative = inhibition, hits mostly inhibitors. 360,000 tested, 2.8% active. AID 720504; also: series mostly up to about 57 µM; nearly all actives have a fitted effect of over 65% in size
The depositor's hits bear a star; ? = inconclusive; . = no result shown; [ ] = dose if it differs, or a comment. Calls follow the shape of the dose curve; as a rule, active = well fitted curve in the direction sought with a large enough effect; inconclusive = small, poorly fitted or top-dose-only effect, or another doubt; inactive = no such curve, though single readings can be large; an effect the other way counts as inactive or inconclusive. Unless noted, % is scaled to controls: 0 for no effect and ±100 for the full control effect; potency is read from the fitted curve at half-maximal effect.

SMILES	Sfp inh	mIDH1 inhibitor	rTrxR1 inhibitor	TrxR1 substrate	VDR inh	PLK1 PBD block
O=C(C[n+]1ccccc1Cl)c1cccc([N+](=O)[O-])c1	.	.	-15%	-4%	.	.
COc1cccc2cc(-c3nc4ccccc4o3)c(=O)oc12	3%	4%	25%[57.1 µM]	5%[57.1 µM]	11%	?
COC(=O)Nc1sc2c(c1C(N)=O)CCCCCC2	-84%	1%	0%[57.1 µM]	2%[57.1 µM]	?	13µM*
CCN(CC)S(=O)(=O)c1ccc2c(c1)[nH]c(=S)n2CC	56µM*	2%	0%[57.1 µM]	6%[57.1 µM]	-2%	?
COC(=O)CCC(=O)OC1(C)C(=O)C=C2C=C(C3CC3)N(c3ccc(OC)cc3)C=C2C1=O (stereo not drawn)	17%	.	.	.	.	.
O=c1[nH]cc(I)cc1I	22µM*	5%	-52%	0%[57.1 µM]	-10%	-5%
CCN(Cc1cc(=O)n2ccsc2n1)Cc1nc2cc(OC)c(OC)cc2c(=O)[nH]1	?	2%	0%	1%	0%	?
COc1ccc(NC(=O)c2c(NCc3ccc(C)o3)sc3c2CCCCC3)c(OC)c1	.	20%	20µM*	-9%[57.1 µM]	2%	.
C/C(CCc1oc2ccccc2c1-c1ccc(C)o1)=N/O	28µM*	7%	?	3%	-13%	-17%
N#CC1=C(SCC(=O)NCc2ccccc2)NC(=O)CC1c1ccco1 (stereo not drawn)	-6%	7%	-18%	2%[57.1 µM]	-11%	9.5µM*
O=C(Nc1ccc(N2CCOCC2)cc1)Nc1ccc2nc(-c3ccco3)c(-c3ccco3)nc2c1	10µM*	3%	-21%	-8%	17%	?
O=C(NC(c1ccc(-c2ccccc2)cc1)c1cnccn1)C1CCN(CCOc2ccc(F)cc2)CC1 (stereo not drawn)	.	.	.	.	.	-10%
Cn1c(CNC(=O)c2ccccc2)nnc1SCC(=O)Nc1nccs1	6%	-4%	31%[57.1 µM]	7%[57.1 µM]	?	3.4µM*
CC(C)(C)C(=O)[C@@H]1[C@@H]2C(=O)N(c3ccc4c(c3)OCCO4)C(=O)[C@@H]2C2c3ccccc3C=CN21 (stereo partly drawn)	-15%	1%	-5%[57.1 µM]	-10%[57.1 µM]	-14%	11µM*
CCc1nc2ccc(C(=O)NCc3cccs3)cn2c1N(CC)Cc1cccc(Br)c1	.	.	.	.	.	5%
CCc1ccc(-c2nc(CS(=O)CC(=O)NC3CC3)c(C)o2)cc1 (stereo not drawn)	-3%	-3%	16µM*	-5%	-16%	-27%
CCCOc1ccc(Br)cc1CSC(=N)N	-2%	11%	10%	2%	-7%	30µM*
C=CCNC(=S)NS(=O)(=O)c1cccs1	22µM*	2%	-9%[57.1 µM]	9%[57.1 µM]	-15%	?
O=C1c2ccc3c4c(ccc(c24)C(=O)N1c1cccc(O)c1)C(=O)N(c1cccc(O)c1)C3=O	7%	1%	26%	6%	-8%	-3%
CCOc1ccc(N2C(=O)CC(N(Cc3ccco3)C(=O)CC)C2=O)cc1 (stereo not drawn)	23%	6%	-11%	-2%	-8%	27µM*
CCC(=O)NC(=S)NNC(=O)c1ccc([N+](=O)[O-])cc1	79µM*	0%	?	2%	-3%	-17%
CCN(CCCCO)c1nc(C)nc2c1c(C)c(C)n2-c1c(C)cc(C)cc1C	-15%	.	.	.	?	.
CN(C)Cc1cc(O)c(CN(C)C)cc1O	25µM*	13%	14µM*	-14%	?	?
COc1cc(OC)c(OC)cc1/C=C1\CC(C)C/C(=C\c2cc(OC)c(OC)cc2OC)C1=O (stereo not drawn)	45µM*	-21%	0%	-8%	-3%	31%
COc1cc(NC(=O)CSc2ncnc3sc4c(c23)CCCC4)c(C(=O)O)cc1OC	?	7%	2%	5%	-21%	27µM*
SMILES	Sfp inh	mIDH1 inhibitor	rTrxR1 inhibitor	TrxR1 substrate	VDR inh	PLK1 PBD block
CCCc1ccccc1OCCNC(C)=O	5%	4%	13%[57.1 µM]	-8%[57.1 µM]	?	3.4µM*
COc1ccc2c(c1)CCc1c(C(=O)Nc3ccc(F)c(Cl)c3)noc1-2	.	-12%	25%	2%	-15%	.
O=C(SCc1c(O)c2ccccc2oc1=O)c1ccccc1	.	11%	.	.	.	13µM*
COc1ccccc1N1CCN(CC(=O)N2CCCC2)CC1	50µM*	-2%	23%[57.1 µM]	8%[57.1 µM]	-7%	-22%
O=C(Nc1nc2ccccc2[nH]1)NC1CCCCC1	13%	-17%	26%	4%	5%	-2%
COc1ccccc1NC(=O)CN1CCN(CC(=O)Nc2ccc(F)cc2)CC1	-3%	1%	23%[57.1 µM]	11%[57.1 µM]	-5%	-11%
COc1ccc(/C=N/Nc2cc(N3CCCC3)nc(N3CCCC3)n2)cc1	50µM*	-11%	30%	0%	?	-6%
COc1cc(C=NO)nc(-c2ccccn2)c1	.	1%	-4%	-6%	-20%	0%
O=C(c1ccc(Cl)c(S(=O)(=O)N2CCCC2)c1)N1CCCC(C(F)(F)F)C1 (stereo not drawn)	.	4%	-3%	-3%	-11%	-6%
CS(=O)(=O)N(CC(=O)NCc1ccc(Cl)cc1)C1CCCCC1	10%	0%	3%	-6%	-7%	3µM*
COCCN(C(=O)c1ccc2c(c1)C(=O)N(c1ccccc1Cl)C2=O)c1c(N)n(CC(C)C)c(=O)[nH]c1=O	.	16%	1%	-7%	-5%	5%
CC(C)(C)c1ccc(CS(=O)(=O)CC(O)CN2CCCC2=O)cc1 (stereo not drawn)	17%	7%	32%	3%	-17%	34µM*
Oc1ccc(/C=N/N=C/c2ccc(O)cc2)cc1	23%	0%	0%	-13%	-8%	3%
CCc1ccc2[nH]c(=O)c(CN(Cc3ccc(OC)cc3)Cc3nnnn3CCOC)cc2c1	13µM*	0%	-22%	-2%	11%	1%
COC(=O)c1c(SC)nc2ccccc2c1OCc1ccc(C)cc1	.	0%	37%[57.1 µM]	11%[57.1 µM]	10%	.
CC1Cc2cc(/C(O)=C3/C(=O)C(=O)N(CC4CCCO4)C3c3ccco3)ccc2O1 (stereo not drawn)	-8%	0%	-56%	3%[57.1 µM]	-12%	30µM*
COc1ccc(OC)c(NC(=O)c2nc(S(=O)(=O)Cc3ccc(F)cc3)ncc2Cl)c1	.	0%	0.71µM*	1%	?	.
COc1cc(NC(=S)NC(C)(C)C)c(OC)cc1Cl	-26%	0%	16%	1%	-8%	?
COc1cccc(OC)c1C(=O)Nc1nc2cc3c(cc2s1)OCO3	0%	0%	20%	28%	-15%	-15%
CC1=NN(c2ccccc2)C(=O)/C1=C/c1c(O)n(-c2ccc(F)c(Cl)c2)[nH]c1=O	?	1%	-22%	-13%	-19%	27µM*
COc1ccc(CCN2C(=O)c3cccnc3C2=O)cc1OC	30%	9%	-3%	-5%	-14%	-4%
O=C(O)C1Nc2c(Cl)cc(Cl)c(Cl)c2C2C=CCC12 (stereo not drawn)	.	-16%	?	-1%	?	24µM*
Cc1ccc(CCNC(=O)Cn2ncc3c(=O)oc4ccccc4c32)cc1	.	5%	2%	-1%	-14%	.
Cc1nn(C)cc1/C=C1\SC(=S)NC1=O	-13%	7%	0%[57.1 µM]	21%[57.1 µM]	1%	-3%

Screens from PubChem.
